Inconclusive results are not listed. Calls of active or inactive are those of the source. Unless noted, the call rests on the fitted dose curve; in most records, active means well fitted curve in the direction sought with a large enough effect in the repeat runs; inconclusive means weak or mixed curves; inactive means no such curve, though single readings can be large; an effect the other way counts as inactive or inconclusive.
Assays:
[1] = qHTS RealTime-Glo MT Cell Viability Assay in HEK293 cells - 24 hour (AID 1224886); further: top concentration of the series differs between compounds; nearly all actives have a fitted effect of over 50% in size
Outline: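 Nonlytic real-time viability readout: viable cells convert prosubstrate to NanoLuc substrate, giving luminescence proportional to live cell number. HEK293, 600 cells/well, compound added after 5 h, continuous culture at 37 C.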

[2] = qHTS RealTime-Glo MT Cell Viability Assay in HEK293 cells - 8 hour (AID 1224887); further: top concentration of the series differs between compounds; nearly all actives have a fitted effect of over 50% in size
Outline: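 Kinetic, non-lysing viability readout. Seed HEK293 (600/well) with reagent, incubate 5 h at 37 C/5% CO2, pin 23 nL compound in DMSO, incubate at 37 C, read luminescence at 0, 8, 16, 24, 32, 40 h.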

[3] = A CellTox Green Cytotoxicity Assay to monitor cytotoxicity in HEK293 cells - 16 hour (AID 1224888); further: nearly all actives have a fitted effect of over 35% in size
Outline: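 Real-time, in one plate: 600 HEK293 cells/well with dead-cell DNA dye, pinned compound after 5 h, 37 C incubation over 40 h; viable cells give no appreciable fluorescence.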

[4] = qHTS RealTime-Glo MT Cell Viability Assay in HepG2 cells - 0 hour (AID 1224889); further: nearly all actives have a fitted effect of over 50% in size
Outline: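 Luminescence read-out: viable HepG2 cells reduce a prosubstrate to a NanoLuc substrate, giving a signal proportional to live cell number. Reads taken at 0, 8, 16, 24, 32 and 40 h of compound exposure at 37 C.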

[5] = A CellTox Green Cytotoxicity Assay to monitor cytotoxicity in HepG2 cells - 8 hour (AID 1224890); further: nearly all actives have a fitted effect of over 45% in size
Outline: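 Cytotoxicity was tracked as dead-cell DNA fluorescence in HepG2 cells treated with test compounds at 37 C; each time-point value comes from one kinetic series spanning 0, 8, 16, 24, 32 and 40 h.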

[6] = qHTS assay to identify small molecule antagonists of the estrogen receptor alpha (ER-alpha) signaling pathway using the BG1 cell line in the presence of 0.1 nM 17-beta-estradiol - cell viability counter screen (AID 1259241); further: nearly all actives have a fitted effect of over 40% in size
Outline: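 VM7Luc4E2, 4,000 cells/well, phenol red-free medium + 10% charcoal-stripped FBS; 24 hr plating; cpd + 0.1 nM E2 final, 22 hr 37C/5% CO2; CellTiter-Fluor 30 min, fluorescence.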

[7] = qHTS assay to identify small molecule antagonists of the androgen receptor (AR) signaling pathway using the MDA cell line in the presence of 0.5 nM R1881 - cell viability counter screen (AID 1259242); further: nearly all actives have a fitted effect of over 45% in size
Outline: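 Cells seeded at 3,000/well and allowed 5 hr at 37C, 0% CO2 before compound transfer and R1881 (0.5 nM final) addition; 16 hr later, live-cell protease fluorescence indicated cytotoxicity.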

[8] = target: Estrogen receptor (Homo sapiens) (UniProt P03372); assay: qHTS assay to identify small molecule antagonists of the estrogen receptor alpha (ER-alpha) signaling pathway using the BG1 cell line in the presence of 0.1 nM 17-beta-estradiol (AID 1259244); further: nearly all actives have a fitted effect of over 50% in size
Estrogen receptor (Homo sapiens), sequence (P03372 whole entry, looked up): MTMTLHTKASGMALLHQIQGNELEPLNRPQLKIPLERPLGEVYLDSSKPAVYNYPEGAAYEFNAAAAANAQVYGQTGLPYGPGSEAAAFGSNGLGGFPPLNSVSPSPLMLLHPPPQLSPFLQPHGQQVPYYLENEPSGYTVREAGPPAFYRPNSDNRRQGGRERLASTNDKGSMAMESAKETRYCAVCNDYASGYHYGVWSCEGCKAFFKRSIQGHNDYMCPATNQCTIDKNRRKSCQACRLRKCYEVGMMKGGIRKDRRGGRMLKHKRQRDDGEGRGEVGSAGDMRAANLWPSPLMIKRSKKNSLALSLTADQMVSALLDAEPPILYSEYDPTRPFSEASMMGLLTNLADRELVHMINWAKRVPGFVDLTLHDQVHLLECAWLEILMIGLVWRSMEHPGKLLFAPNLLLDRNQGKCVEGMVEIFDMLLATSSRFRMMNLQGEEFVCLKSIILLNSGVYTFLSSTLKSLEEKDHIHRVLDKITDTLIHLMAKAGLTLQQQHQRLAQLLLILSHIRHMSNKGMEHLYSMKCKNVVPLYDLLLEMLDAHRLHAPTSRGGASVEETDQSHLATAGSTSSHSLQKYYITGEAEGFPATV
Outline: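 Luciferase signal from VM7Luc4E2 ERE-reporter cells, co-dosed with test compound and 0.1 nM final 17beta-estradiol for 22 h, read with ONE-Glo.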

[9] = qHTS assay to identify small molecule HDAC inhibitors (AID 1259364);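 further: wild-type HCT-116 cells with endogenous class I/II HDAC activity; top concentration of the series differs between compounds; nearly all actives have a fitted effect of over 45% in size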
Outline: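 HCT-116 wt cells, 1,500/well, overnight attach. Compounds (DMSO) 2 h, 37 °C. HDAC-Glo I/II, 30 min RT. Luminescence.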

[10] = qHTS assay to identify small molecule HDAC inhibitors - cell viability counter screen (AID 1259365)
Outline: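 Luminescence from CellTiter-Glo, developed 30min at room temperature, reports viability of wild-type HCT-116 cells treated 2hr with compounds at 37 C and 5% CO2 after overnight plating.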

[11] = qHTS assay to identify small molecule agonists of the sonic hedgehog signaling (Shh) pathway - cell viability counter screen (AID 1259366); further: nearly all actives have a fitted effect of over 50% in size
Outline: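 Cytotoxicity counter screen run in the same wells as the Shh reporter assay. NIH/3T3 cells carrying a Gli1 response element–driven luciferase were treated with DMSO-dissolved compounds for 24hr, and live-cell protease activity was measured with CellTiter-Fluor.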

[12] = qHTS assay to identify small molecule antagonists of the sonic hedgehog signaling (Shh) pathway - cell viability counter screen (AID 1259367); further: nearly all actives have a fitted effect of over 55% in size
Outline: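 Cytotoxicity was assessed in parallel with Shh reporter activity by measuring live-cell protease fluorescence (CellTiter-Fluor) in NIH/3T3 cells stably carrying Gli1-Luc, treated with compound under conditioned medium stimulation for 23 hr plus 1 hr reagent incubation.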

[13] = qHTS assay to identify small molecule agonists of the sonic hedgehog signaling (Shh) pathway (AID 1259368; calls by dose curve;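 further: NIH/3T3-derived 3T3Gli1-Luc cells carrying a stable Gli1-driven firefly luciferase reporter; series mostly up to about 92 µM; nearly all actives have a fitted effect of over 15% in size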)
Outline: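 Following a 24 hr incubation with DMSO-dissolved compounds at 37 C, 5% CO2, Gli1-Luc NIH/3T3-derived cells received luciferase reagent for 30 min at room temperature prior to luminescence measurement.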

[14] = qHTS assay to identify small molecule antagonists of the sonic hedgehog signaling (Shh) pathway (AID 1259369; calls by dose curve; further: nearly all actives have a fitted effect of over 45% in size; further: potency means the concentration at half of the fitted maximal effect)
Outline: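 Read-out is luminescence from a firefly luciferase gene controlled by the Gli1 response element, in 3T3Gli1-Luc cells pre-incubated 4hr then exposed to compounds and conditioned medium for 24hr.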

[15] = target: Estrogen receptor beta (Homo sapiens) (UniProt Q92731); assay: qHTS assay to identify small molecule agonists of the estrogen receptor beta (ER-beta) signaling pathway (AID 1259377; active means well fitted activation curve with a large enough effect in the signal ratio in the repeat runs, not every such curve was filed as active; the % refers to the signal ratio)
Estrogen receptor beta (Homo sapiens), sequence (Q92731 whole entry, looked up): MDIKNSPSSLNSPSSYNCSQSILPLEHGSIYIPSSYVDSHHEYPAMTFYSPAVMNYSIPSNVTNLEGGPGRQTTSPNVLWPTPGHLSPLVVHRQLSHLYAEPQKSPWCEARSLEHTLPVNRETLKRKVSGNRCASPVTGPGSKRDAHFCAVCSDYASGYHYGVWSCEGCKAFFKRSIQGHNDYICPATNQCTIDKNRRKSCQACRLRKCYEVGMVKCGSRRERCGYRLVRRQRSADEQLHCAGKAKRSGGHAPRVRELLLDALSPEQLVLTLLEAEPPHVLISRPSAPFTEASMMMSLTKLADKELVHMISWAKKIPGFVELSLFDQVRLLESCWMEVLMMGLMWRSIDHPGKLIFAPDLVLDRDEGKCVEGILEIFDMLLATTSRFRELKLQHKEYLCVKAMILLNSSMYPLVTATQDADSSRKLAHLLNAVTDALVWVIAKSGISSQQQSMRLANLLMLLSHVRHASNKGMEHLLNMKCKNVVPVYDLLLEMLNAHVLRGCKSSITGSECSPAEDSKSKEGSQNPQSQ
Outline: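 HEK293T ER-beta-UAS-bla; 2% charcoal-stripped FBS; cells pre-incubated 6 hr, compound 16 hr, 37C/5% CO2; LiveBLAzer B/G FRET substrate 2 h RT; fluorescence intensity read.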

[16] = target: Estrogen receptor beta (Homo sapiens) (UniProt Q92731); assay: qHTS assay to identify small molecule antagonists of the estrogen receptor beta (ER-beta) signaling pathway (AID 1259378; active means well fitted inhibition curve with a large enough effect in the signal ratio in the repeat runs, not every such curve was filed as active; the % refers to the signal ratio)
Outline: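 ER-beta-UAS-bla HEK293T (GripTite) cells in 2% charcoal-stripped FBS medium were preincubated 6 hr at 37C, dosed with compound, then stimulated with 1 nM E2 (final) for 16 hr; beta-lactamase reporter read by B/G FRET fluorescence after 2 hr substrate loading.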

[17] = qHTS assay to identify small molecule agonists of the androgen receptor (AR) signaling pathway in the presence of an antagonist - cell viability counter screen (AID 1259379);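 further: MDA-kb2 human breast cancer cells carrying an MMTV luciferase reporter; series mostly up to about 92 µM; nearly all actives have a fitted effect of over 25% in size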
Outline: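 Each compound was tested at 15 concentrations on MDA-kb2 cells in the presence of 3.0uM nilutamide. Viability was measured by CellTiter-Fluor fluorescence after a 16 hr incubation at 37C in a CO2-free atmosphere.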

[18] = qHTS assay to identify small molecule agonists of the estrogen receptor beta (ER-beta) signaling pathway - cell viability counter screen (AID 1259380); further: nearly all actives have a fitted effect of over 30% in size
Outline: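 Compounds dissolved in DMSO were pin-transferred onto ER-beta-UAS-bla HEK293T cells that had settled 6 hr, and exposure ran 16 hr at 37C. Following the reporter read, CellTiter-Glo luminescence after 30 min at room temperature indicated cytotoxicity.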

[19] = target: Androgen receptor (Homo sapiens) (UniProt P10275); assay: qHTS assay to identify small molecule antagonists of the androgen receptor (AR) signaling pathway using the MDA cell line in the presence of 0.5 nM R1881 (AID 1259243); further: nearly all actives have a fitted effect of over 50% in size
Androgen receptor (Homo sapiens), sequence (P10275 whole entry, looked up): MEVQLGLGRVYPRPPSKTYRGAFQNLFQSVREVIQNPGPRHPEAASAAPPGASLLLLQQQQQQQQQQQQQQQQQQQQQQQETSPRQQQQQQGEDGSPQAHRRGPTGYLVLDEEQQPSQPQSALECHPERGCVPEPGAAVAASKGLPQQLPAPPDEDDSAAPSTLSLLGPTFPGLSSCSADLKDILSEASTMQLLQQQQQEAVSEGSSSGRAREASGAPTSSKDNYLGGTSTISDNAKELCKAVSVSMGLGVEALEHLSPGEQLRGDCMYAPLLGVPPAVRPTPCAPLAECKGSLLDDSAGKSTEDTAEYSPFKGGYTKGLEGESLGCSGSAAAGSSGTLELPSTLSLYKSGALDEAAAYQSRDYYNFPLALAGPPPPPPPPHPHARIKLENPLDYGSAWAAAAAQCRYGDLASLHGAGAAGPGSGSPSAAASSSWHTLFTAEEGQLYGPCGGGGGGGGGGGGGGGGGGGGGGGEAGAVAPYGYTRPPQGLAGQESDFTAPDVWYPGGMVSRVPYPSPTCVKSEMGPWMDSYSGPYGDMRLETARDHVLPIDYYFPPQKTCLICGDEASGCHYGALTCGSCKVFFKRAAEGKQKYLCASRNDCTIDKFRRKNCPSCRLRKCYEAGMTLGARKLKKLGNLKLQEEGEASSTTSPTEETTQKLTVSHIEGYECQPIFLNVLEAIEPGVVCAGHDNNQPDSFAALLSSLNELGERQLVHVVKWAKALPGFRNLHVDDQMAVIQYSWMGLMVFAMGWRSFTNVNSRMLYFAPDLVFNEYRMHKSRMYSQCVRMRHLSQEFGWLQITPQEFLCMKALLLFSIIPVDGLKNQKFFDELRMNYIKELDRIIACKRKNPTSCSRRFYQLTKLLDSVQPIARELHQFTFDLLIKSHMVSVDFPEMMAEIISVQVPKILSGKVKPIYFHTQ
Outline: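 Luminescence from an AR/GR-responsive MMTV-luciferase construct in MDA-kb2 breast carcinoma cells, read 30 min after ONE-Glo, following 16 hr co-treatment with compounds and 0.5 nM R1881.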

[20] = qHTS assay to identify small molecule phospholipidosis (PLD) inducers (AID 1259344; active means well fitted curve in the direction sought with a large enough effect; an effect the other way counts as inactive or inconclusive)
Outline: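 Cells (HepG2, 900 per well) attach for 4 h, receive LipidTOX Red and compound together, incubate 24 h at 37 C, are fixed 30 min with paraformaldehyde/Hoechst, then imaged at one site per well.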
On the % scale 0 is the no-effect control and ±100 the full control effect.

CC(C)COC(=O)/C=C/c1ccccc1
inactive: Potency [1] | Potency [2] | Potency [3] | Potency [4] | Potency [5] | Potency [6] | Potency [7] | Potency [8] | Potency [9] | outcome [10] | Potency [11] | Potency [12] | outcome [13] | Potency [14] | Potency [15] | outcome [16] | Potency [17] | outcome [18]

CCCCC[Si](OCC)(OCC)OCC
inactive: Potency [1] | Potency [2] | Potency [3] | Potency [4] | Potency [5] | Potency [6] | Potency [7] | outcome [19] | Potency [9] | outcome [10] | Potency [11] | Potency [12] | outcome [13] | Potency [14] | Potency [15] | outcome [16] | Potency [17] | outcome [18]

Nc1cc(C(=O)O)ccc1Cl
inactive: Potency [1] | Potency [2] | Potency [3] | Potency [4] | Potency [5] | Potency [6] | Potency [7] | outcome [19] | Potency [9] | outcome [10] | Potency [11] | Potency [12] | outcome [13] | Potency [15] | Potency [17] | outcome [18]

CCOC(=O)C(C)(C)C
inactive: Potency [1] | Potency [2] | Potency [3] | Potency [4] | Potency [5] | Potency [6] | Potency [7] | Potency [8] | Potency [9] | outcome [10] | Potency [11] | Potency [12] | outcome [13] | Potency [14] | Potency [15] | outcome [16] | Potency [17] | outcome [18]

Cc1c(C(C)C)c(=O)n(-c2ccccc2)n1C
active: Potency [14] 1060 nM
inactive: Potency [1] | Potency [2] | Potency [3] | Potency [4] | Potency [5] | Potency [6] | Potency [7] | Potency [8] | outcome [20] | Potency [9] | outcome [10] | Potency [11] | Potency [12] | outcome [13] | Potency [15] | outcome [16] | Potency [17]

CC(=O)N(CC(O)CO)c1c(I)c(C(=O)NCC(O)CO)c(I)c(C(=O)NCC(O)CO)c1I (stereo not drawn)
inactive: Potency [1] | Potency [2] | Potency [3] | Potency [4] | Potency [5] | Potency [6] | Potency [7] | Potency [8] | outcome [20] | Potency [9] | outcome [10] | Potency [11] | Potency [12] | outcome [13] | Potency [14] | Potency [17]

CC(=O)N1CCN(c2ccc(O)cc2)CC1
inactive: Potency [1] | Potency [2] | Potency [3] | Potency [4] | Potency [5] | Potency [6] | Potency [7] | outcome [19] | Potency [9] | outcome [10] | Potency [11] | Potency [12] | outcome [13] | Potency [14] | Potency [15] | outcome [16] | Potency [17] | outcome [18]

O=C(O)c1ccccc1C(=O)Nc1ccc(S(=O)(=O)Nc2nccs2)cc1
inactive: Potency [1] | Potency [2] | Potency [3] | Potency [4] | Potency [5] | Potency [6] | Potency [7] | outcome [19] | outcome [20] | Potency [9] | outcome [10] | Potency [11] | Potency [12] | outcome [13] | Potency [14] | Potency [15] | Potency [17]

NC(=O)NC(=O)Cc1ccccc1
inactive: Potency [1] | Potency [2] | Potency [3] | Potency [4] | Potency [5] | Potency [6] | Potency [7] | Potency [8] | outcome [20] | Potency [9] | outcome [10] | Potency [11] | Potency [12] | outcome [13] | Potency [14] | Potency [15] | Potency [17] | outcome [18]

CC(C)C(=O)Nc1cccc(C(F)(F)F)c1
inactive: Potency [1] | Potency [2] | Potency [3] | Potency [4] | Potency [5] | Potency [6] | Potency [7] | Potency [8] | Potency [9] | outcome [10] | Potency [11] | outcome [13] | Potency [14] | Potency [15] | outcome [16] | Potency [17] | outcome [18]

BrC/C=C/CBr
inactive: activity change, negative = cytotoxicity [1] 0.605% [at 15.8 µM] | activity change, negative = cytotoxicity [2] -6.32% [at 15.8 µM] | activity change [3] 4.41% [at 15.8 µM, stronger effect = higher value] | activity change, negative = cytotoxicity [4] 4.43% [at 15.8 µM] | cytotoxicity increase [5] -2.29% [at 15.8 µM] | activity change, negative = cytotoxicity [6] 5.53% [at 19 µM] | viability change, negative = cytotoxic [7] 0.0069% [at 19 µM] | activity change, negative = inhibition [9] -0.207% [at 19 µM] | activity change, negative = cytotoxicity [10] 2.41% [at 19 µM] | viability change, negative = cytotoxic [11] 0.645% [at 19 µM] | viability change, negative = cytotoxic [12] -1.72% [at 19 µM] | activity change [13] -1.5% [at 18.9 µM] | activity change, negative = inhibition [14] -14% [at 19 µM] | activation [15] 0.425% [at 19 µM] | activity change, negative = cytotoxicity [17] 0.671% [at 19 µM] | activity change, negative = cytotoxicity [18] 4.89% [at 19 µM]

O=C(O)C(=O)Nc1cccc(-c2nn[nH]n2)c1
inactive: Potency [1] | Potency [2] | Potency [3] | Potency [4] | Potency [5] | Potency [6] | Potency [7] | outcome [20] | Potency [9] | outcome [10] | Potency [11] | Potency [12] | Potency [14] | Potency [17] | outcome [18]

CCOC(=O)OCC/C(SC(=O)OCC)=C(\C)N(C=O)Cc1cnc(C)nc1N
inactive: Potency [1] | Potency [2] | Potency [3] | Potency [4] | Potency [5] | Potency [6] | Potency [7] | PLD induction [20] 2.13% [at 1.53 µM] | Potency [9] | outcome [10] | Potency [11] | Potency [12] | outcome [13] | Potency [14] | Potency [15] | outcome [16] | Potency [17]

CC(=O)c1ccc2c(c1)CCCC2
inactive: Potency [1] | Potency [2] | Potency [3] | Potency [4] | Potency [5] | Potency [6] | Potency [7] | Potency [9] | outcome [10] | Potency [11] | Potency [12] | outcome [13] | Potency [14] | Potency [15] | Potency [17] | outcome [18]
